Assay outcomes deposited in PubChem by Broad Institute.
aSyn UTR act = Activators working through SNCA 5'UTR binding (MLPCN); 300,000 compounds, 7.1% hits; AID 1814; alpha-synuclein 5'UTR reporter, activators screen; activity score, % (tested at 7.5 µM), hits read low; in the data active = activity score below about -60%
* = called active by the depositor. These entries were drawn from the full list.

SMILES	aSyn UTR act
CC(=O)Nc1ccccc1NC(=O)C/C(C)=N/NC(=O)c1ccccn1	-113.5*
COc1ccccc1-c1nnc(NC(C)=O)s1	-90.6*
Cc1oc(-c2ccc(Cl)cc2)nc1CS(=O)CC(=O)NCCCN1CCCC(C)C1 (stereo unspecified)	-90.9*
Cc1nn(-c2ccccc2Cl)c(Cl)c1/C=N/Nc1nc2ccccc2s1	68.6
C(=C\c1ccccn1)/c1ccccn1	-115.2*
COc1ccc(NCc2nnc(SCC(=O)Nc3cc(C(F)(F)F)ccc3Cl)o2)cc1	-62.9*
COc1cc(/C=N/Nc2nc3ccccc3[nH]2)ccc1O	-270.3*
COc1ccc(-n2nnnc2SCc2nc3ccccc3s2)cc1	-160.8*
CCOC(=O)/C=c1\s/c(=C\c2c(OC)ccc3ccccc23)c(=O)n1CC(=O)NCC1CCCO1 (stereo unspecified)	70.8
COc1ccccc1CC(=O)Nc1cc2oc3ccccc3c2cc1OC	-129.2*
O=C(CSc1ccc(C(F)(F)F)cc1[N+](=O)[O-])Nc1ccccc1	-75.4*
O=C(Nc1nc2ccccc2n1CCN1CCOCC1)c1cn(-c2ccccc2)nc1-c1ccccc1	82.8
O=C(Nc1nc(-c2ccccc2)cs1)c1ccc(Br)o1	-79.3*
COc1cc(/C=N/NC(=O)c2cccc(C)c2)ccc1OCC(=O)Nc1ccccc1	-127.6*
CC(=O)Nc1ccc(-n2cc(-c3ccccc3)[nH]c2=S)cc1	-80.8*
CC(=O)Nc1ccc(S(=O)(=O)NC(CC(=O)NCCc2ccccc2)C(C)C)cc1 (stereo unspecified)	-109.4*
CS(=O)(=O)c1cccc(C(=O)Nc2ccc3c(c2)OCCCO3)c1	-100.6*
Cc1cc(C(=O)CN2CCC(C)CC2)c(C)n1-c1ccc(F)cc1	-97.3*
COc1ccccc1N=C1NC(=O)/C(=C/c2ccc(N(C)C)cc2)S1	-194.2*
N/C(=N\OC(=O)c1ccco1)c1ccccn1	-118.8*
Cc1nc2ccc(NC(=O)N3CCCCC3)cc2s1	-106.2*
COc1cc2oc(-c3ccc(O)cc3)cc(=O)c2c(O)c1OC	-73.4*
COCC(C)NC(=O)CCc1nnc(C2(c3ccc(Cl)cc3)CCC2)o1 (stereo unspecified)	-81.4*
CCNc1ccc(Br)cc(C(=O)/C=C/c2c(Cl)cccc2Cl)c1=O	-133.0*
Cn1cccc1-c1nc2ccc(NC(=O)c3cccs3)cc2[nH]1	-114.7*
SMILES	aSyn UTR act
CC1(C)CC(=O)c2cnc(N3CCN(c4ccccc4)CC3)nc2C1	-61.5*
O=C(Nc1nnc(-c2ccco2)o1)c1ccc([N+](=O)[O-])s1	-71.1*
Cc1[nH]n(-c2nc(-c3ccc(Cl)cc3)cs2)c(=O)c1N=Nc1ccc(O)cc1	-118.2*
CNC(=O)c1cccnc1Nc1cccc(C(F)(F)F)c1	-148.1*
O=C(c1ccc(S(=O)(=O)Cc2cc(F)ccc2F)c([N+](=O)[O-])c1)N1CCCCC1	-102.3*
C/C(=N\NC(=O)COc1ccccc1[N+](=O)[O-])c1cccs1	-146.2*
CCCOc1ccc(C(=O)C(CN2CCOCC2)c2ccccc2)cc1 (stereo unspecified)	-119.6*
c1ccc(-n2ncc3c(N4CCCCC4)ncnc32)cc1	94.5
C/C(=N\Nc1ccc([N+](=O)[O-])cc1)c1ccc(O)cc1	-216.8*
NC(=O)c1ccccc1N/C=C/C(=O)c1ccco1	-96.6*
Cc1nc(C#N)c(N/N=C/c2cccc(Cl)c2)o1	-126.4*
NC(=O)c1sc2nc3c(c(-c4ccc(Cl)cc4)c2c1N)CCCC3	66.4
COc1cc(/C=C/[N+](=O)[O-])ccc1OCc1cccc(C(=O)O)c1	96.8
Clc1ccc(-c2cn3cccnc3n2)cc1Cl	-193.3*
C=C1C(=O)C=C[C@]2(C)C[C@@H]3OC(=O)[C@](C)(O)[C@H]3C[C@@H]12	-526.8*
CCOc1cccc(C=Nc2cc(C)cc(C)c2O)c1O	-84.5*
CN(Cc1nccn1C)C(=O)c1ccc2nc(Cc3ccccc3F)oc2c1	-126.3*
CCOC(=O)N1N=C(c2ccccc2)CC1(O)C(F)(F)F (stereo unspecified)	-75.4*
N#C/C(=C\c1ccc(OCc2ccccc2)cc1)C(=O)Nc1ccc(C(=O)O)cc1	-95.8*
COc1cccc(/C=N/NC(=O)c2cccs2)c1	-136.5*
COc1ccc(C(=O)O/N=C(\N)c2ccccc2)cc1	-82.4*
Fc1ccc(-c2csc(Nc3ccccn3)n2)cc1	-77.0*
CS(=O)(=O)Nc1ccc(C(=O)NCCc2ccccc2)cc1	-124.8*
Cc1ccc(C2NC(=O)c3c(sc4c3CCN(C)C4)N2)s1 (stereo unspecified)	-72.1*
O=c1c2ccccc2nc(SCc2nc3ccccc3s2)n1CCCO	-182.1*
SMILES	aSyn UTR act
CCn1ncc(C(=O)Nc2cccc(Cl)c2)c1C	-207.5*
Cc1cc(-c2nc(-c3ccc(C(C)(C)C)cc3)no2)no1	-170.5*
O=c1c(-c2ccc3c(c2)OCCO3)coc2c(CN3CCOCC3)c(O)ccc12	-93.7*
Cn1c(CCNC(=O)c2ccco2)nc2cc(NC(=O)c3ccco3)ccc21	-143.7*
CC1CCC(NC(=O)CCNS(=O)(=O)c2ccccc2)CC1 (stereo unspecified)	-61.9*
c1ccc(C2Nc3ccccc3-c3nc4ccccc4n32)nc1 (stereo unspecified)	-74.0*
O=C(Nc1ccc2c(c1)OCO2)N1CCN(c2ccccc2)CC1	-195.5*
